SMILES strings stand for the structures. Records with an inconclusive call do not appear. A number with no mark means an inactive call. Activity calls are given as the source filed them. Calls follow the shape of the dose curve; as a rule, active = well fitted inhibition curve with a large enough effect; inconclusive = small, poorly fitted or top-dose-only effect; inactive = no such curve, though single readings can be large or run the other way.
Potency is read from the fitted curve at half-maximal effect.

For the assay, the system named is Zika virus NS2B-NS3 protease (linked). As to the kind of experiment: 384 well plate NINDS AMC confirmatory qHTS for Zika virus inhibitors (AID 1347163). Also: nearly all actives have a fitted effect of over 50% in size.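 As to activity change, negative = inhibition: fluorescence of AMC released from Ac-VKTGKR-AMC peptide cleaved by the protease; top concentration of the series differs between compounds; 0% = no-inhibitor control and -100% = no-enzyme control.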 To be noted: Recombinant NS2B-NS3 protease, Ac-VKTGKR-AMC fluorescence; series mostly up to 1 mM; activity change, negative = inhibition: at the top concentration. In a few lines: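 Linked protease 5/30/60 nM final; cpds up to 1 mM final, ~15 min preinc. Substrate Ac-VKTGKR-AMC 30 microM final. RT, dark, 25 min; FI ex 355/em 460; normalized to no-enzyme/no-inhibitor ctrls.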
As for `O=c1c(O)cc(C2Oc3cc(O)cc(O)c3CC2O)cc2c(C3Oc4cc(O)cc(O)c4CC3O)cc(O)c(O)c12` (stereo not given), the Potency is 7.94 µM (active).

With `N#C/C(=C\c1ccc(-c2cc(Cl)ccc2Cl)o1)C(=O)Nc1ccccc1C(=O)O`, the Potency was 20 µM (active). On to `CCOC(=O)c1ccc(N2C(=O)c3n[nH]c(-c4cccs4)c3C2c2ccc(C(C)(C)C)cc2)cc1` (stereo not given), for which the “activity change, negative = inhibition” value is -9.7%. Regarding `N#C/C(=C\c1ccc(-c2ccc(Cl)c(C(=O)O)c2)o1)c1nc2ccccc2[nH]1`, the Potency is 126 µM (active). Turning to `COc1cc(-c2ccc(N=Nc3ccc4c(S(=O)(=O)O)cc(S(=O)(=O)O)c(N)c4c3O)c(OC)c2)ccc1N=Nc1ccc2c(S(=O)(=O)O)cc(S(=O)(=O)O)c(N)c2c1O`, the Potency was 7.08 µM (active). For `CCN(Cc1cccc(S(=O)(=O)O)c1)c1ccc(C(=C2C=CC(=[N+](CC)Cc3cccc(S(=O)(=O)O)c3)C=C2)c2ccc(O)cc2S(=O)(=O)O)cc1`, the Potency was 63.1 µM (active). In the case of `O=C(Nc1ccc(C(=O)Nc2ccc(C(=O)Nc3ccc(S(=O)(=O)O)c4cc(S(=O)(=O)O)cc(S(=O)(=O)O)c34)cc2)cc1)Nc1ccc(C(=O)Nc2ccc(C(=O)Nc3ccc(S(=O)(=O)O)c4cc(S(=O)(=O)O)cc(S(=O)(=O)O)c34)cc2)cc1`, the Potency was 39.8 µM (active). For the compound `O=C(O)c1ccccc1-c1c2cc(I)c(=O)c(I)c-2oc2c(I)c(O)c(I)cc12`, the Potency was 56.2 µM (active). Still for that read-out and setting: to `CC(C)c1ccc(NC(=O)c2ccc3c(O)c(S(=O)(=O)c4ccccc4)c(=O)[nH]c3c2)cc1` belongs 282 µM (active); to `O=C(OC1Cc2c(O)cc(O)cc2OC1c1cc(O)c(=O)c2c(O)c(O)cc(C3Oc4cc(O)cc(O)c4CC3OC(=O)c3cc(O)c(O)c(O)c3)c2c1)c1cc(O)c(O)c(O)c1` (stereo not given), 2.24 µM (active).

For the origin of these results see PubChem BioAssay (NCATS).
